Screening results (PubChem BioAssay)
LAP4 TOR yeast – modulators of TOR pathway LAP4-GFP in S. cerevisiae; S. cerevisiae LAP4-GFP multiplex, flow cytometry GFP, 3 h; median GFP as percent of DMSO wells; GFP response vs DMSO, % at 10 µM; actives 0.34% (n = 320,000); AID 2023;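 active means GFP response vs DMSO above a set limit, about the screen mean plus 3 SD, cut at about 150% in these data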
CIT2 TOR yeast – yeast TOR pathway CIT2-GFP modulation | S. cerevisiae CIT2-GFP strain, flow cytometry, 3 h; 100 means same as DMSO wells | GFP response vs DMSO, % at 10 µM | actives 0.065% (n = 320,000);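 active means GFP response relative to DMSO above a set limit, near the screen mean plus 3 SD, cut at about 150% in these data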;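 further: ratio of well median GFP fluorescence to mean of DMSO wells on the plate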
MEP2 TOR yeast – alters MEP2-GFP fluorescence in TOR pathway yeast screen | GFP response vs DMSO, % at 10 µM | S. cerevisiae MEP2-GFP strain, flow cytometry GFP, 3 h; 100% = DMSO control level | AID 2016 | actives 0.51% (n = 330,000);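 active means GFP response versus DMSO above a set limit, roughly screen mean plus 3 SD, cut at about 180% in these data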;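 further: median GFP fluorescence of the barcode-gated MEP2-GFP cells per well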
AGP1-GFP MLPCN – yeast TOR pathway AGP1-GFP modulation. GFP response vs DMSO, % at 10 µM. actives 0.02% (n = 320,000). S. cerevisiae AGP1-GFP multiplex flow cytometry, 3 h; GFP as percent of DMSO wells. AID 2066;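 active means GFP response relative to DMSO above a set limit, near screen average plus 3 SD, cut at about 150% in these data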;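 further: median GFP channel fluorescence of the gated AGP1 strain per well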
RPL19A TOR yeast – alters RPL19A-GFP fluorescence in TOR pathway yeast screen; AID 2025; S. cerevisiae RPL19A-GFP strain, flow cytometry, 3 h; stronger effect = lower value; percent response vs DMSO, % at 10 µM; actives 0.3% (n = 330,000);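 active means percent response vs DMSO below 50%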;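 further: median channel GFP fluorescence of the barcoded RPL19A-GFP strain; ratio of sample median GFP to plate DMSO average so 100% = DMSO; lower means less RPL19A-GFP as with rapamycin TOR inhibition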
LAP4-GFP pick2 – yeast LAP4-GFP modulation, second cherry pick; shares compounds with LAP4 TOR yeast; S. cerevisiae LAP4-GFP strain, flow cytometry GFP, 3 h; actives 20% (n = 590); AID 2621; GFP response vs DMSO, % at 10 µM;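 active means GFP signal as percent of the solvent control above about 150%, meaning raised reporter expression, limit read from the data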;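 further: ratio of well median GFP fluorescence to plate DMSO mean so 100% = DMSO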
MEP2-GFP pick2 – reconfirmed MEP2-GFP TOR pathway modulator in yeast; actives 10% (n = 590); GFP response vs DMSO, % at 10 µM; S. cerevisiae MEP2-GFP strain, flow cytometry GFP, 3 h; shares compounds with LAP4 TOR yeast; AID 2622;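 active means GFP signal above 150% of the solvent control wells, that is a rise of more than half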;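 further: median channel GFP fluorescence of all gated yeast cells per well; ratio of median GFP to plate DMSO average so 100% = DMSO level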
RPL19A GFP CP2 – second confirmation of modulators of TOR reporter RPL19A-GFP in yeast; shares compounds with LAP4 TOR yeast; AID 2623; S. cerevisiae RPL19A-GFP strain, flow cytometry GFP, 3 h; stronger effect = lower value; 100% means same as DMSO wells; actives 3% (n = 590); GFP response vs DMSO, % at 10 µM;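 active means under 65% GFP response relative to DMSO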;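 further: median GFP channel fluorescence per well over the all cells gate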
CIT2-GFP pick2 – reconfirmed modulator of CIT2-GFP TOR reporter in yeast; S. cerevisiae CIT2-GFP strain, flow cytometry GFP, 3 h; DMSO control wells read 100%; AID 2624; GFP response vs DMSO, % at 10 µM; shares compounds with LAP4 TOR yeast; actives 8% (n = 590);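 active means GFP response vs DMSO above about 150%, limit read from the data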;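 further: median green fluorescence per well over all gated yeast cells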
AGP1 GFP CP2 – second confirmation of modulators of TOR reporter AGP1-GFP in yeast; shares compounds with LAP4 TOR yeast; S. cerevisiae AGP1-GFP strain, flow cytometry GFP, 3 h; percent response vs DMSO, % at 10 µM; 590 tested, under 10 active; AID 2643;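 active means over 150 percent of DMSO response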;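 further: median GFP channel fluorescence over all cells without mother daughter split; sample median GFP divided by mean DMSO control so 100% equals DMSO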
Yeast autofluor – yeast s288c autofluorescence artifact, counter-screen. fluorescence change (kMESF span) at 33 µM. S. cerevisiae s288c, 520 nm autofluorescence, flow cytometry, 3 h; stronger effect = higher value; zero means same as solvent-only cells. shares compounds with LAP4 TOR yeast. 610 tested, under 10 active. AID 2757;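 active means fluorescence span over the dose series, or activity score, above about 33, limit read from the data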
Starred values were filed as active, the others as inactive; ? = inconclusive; · = not tested or not shown. This is a sample that favours compounds with a hit; in the whole collection about 0.92% have one here.

SMILES	LAP4 TOR yeast	CIT2 TOR yeast	MEP2 TOR yeast	AGP1-GFP MLPCN	RPL19A TOR yeast	LAP4-GFP pick2	MEP2-GFP pick2	RPL19A GFP CP2	CIT2-GFP pick2	AGP1 GFP CP2	others
CC(=O)Oc1oc(-c2ccccc2)nc1C=Nc1ccc(N(C)C)cc1	110	94	98	102	101	·	·	·	·	·	Yeast autofluor=0
O=C(/C=C/c1ccnc2ccccc12)c1cccs1	172*	80	100	112	99	·	·	·	·	·	Yeast autofluor=0
COc1cc(CNC(=O)CCCCCCC(C)C)ccc1O	158*	109	154	123	87	160*	211*	110	188*	107	Yeast autofluor=-0.2
Cc1cc(C(=O)NCc2ccccc2Cl)n(-c2ccccc2)n1	104	98	100	103	100	·	·	·	·	·
CCOC(=O)Cn1c(CN2CCOCC2)nc2c1c(=O)n(C)c(=O)n2C	222*	101	95	106	69	108	119	101	115	99
Nc1nc(N)c(N=Nc2ccc(C(=O)O)cc2)c(N)n1	98	102	106	93	102	·	·	·	·	·
CCn1c(SCC(=O)N2CCOCC2)nc2sc3c(c2c1=O)CCCC3	97	88	86	93	·	·	·	·	·	·
CS/C(=N\S(=O)(=O)c1ccc(Cl)cc1)c1ccccc1	100	91	97	91	97	·	·	·	·	·
Cc1cccc(Nc2nc(-c3ccccn3)cs2)n1	173*	80	99	68	68	·	·	·	·	·	Yeast autofluor=1
Cc1oc2cc(O)ccc2c(=O)c1Oc1ccccc1	104	104	101	100	101	·	·	·	·	·
CCOC(=O)c1sc(Nc2ccccc2Cl)nc1C	109	82	168	73	52	99	98	100	94	95
COc1cc(/C=C2\C(=O)ON=C2c2ccccc2)cc(Cl)c1O	117	108	111	109	112	·	·	·	·	·
CC(C)(C)c1ccc(-c2cnco2)cc1	92	87	?	?	64	96	101	97	100	100
COc1ccc2[nH]c3c(c2c1)CCNC3c1ccc([N+](=O)[O-])o1 (stereo unspecified)	314*	266*	498*	132	135	317*	564*	145	414*	134
COc1ccc(NC(=O)CN(C)C(=O)C2(c3ccccc3)CCCC2)cc1	152*	83	99	112	82	99	98	98	108	99
CC(=O)N1NC(=Nc2ccccc2)SC1(C)C	95	90	133	80	62	115	101	96	96	98
COc1cccc(C(=O)Nc2nnc(-c3ccc(Cl)cc3)o2)c1	155*	93	105	96	92	209*	135	109	120	107	Yeast autofluor=0.8
COc1ccc(S(=O)(=O)N2CCN(C(=O)C3COc4ccccc4O3)CC2)cc1 (stereo unspecified)	111	90	98	96	98	·	·	·	·	·
CNC(=O)C1CN(C(=O)c2cccc(S(=O)(=O)N3c4ccccc4CC3C)c2)c2ccccc2O1 (stereo unspecified)	109	89	102	105	100	·	·	·	·	·
CCOC(=O)c1c(CSCc2ccccc2)oc2ccc(O)c(CN(C)C)c12	95	90	156	88	55	98	100	100	113	98
O=C(/C=C/c1cccs1)NC(=S)NNC(=O)c1ccccc1O	95	80	93	90	100	·	·	·	·	·
CCOc1cc2c(C#N)c(N3CCOCC3)nc(N)c2c(N)n1	93	97	100	·	93	·	·	·	·	·
CC(Oc1ccc(Br)cc1)C(=O)NC1CCN(Cc2ccccc2)CC1 (stereo unspecified)	100	100	103	106	100	·	·	·	·	·
